The results in this text go back to the supplement of paper PMC10646978.

Common to all, as to conditions: modulator concentration 10 µM
Assay [1] relates to RAW-Dual (murine macrophage reporter line). The experiment in a line: NF-kB reporter (SEAP) activity fold change vs agonist alone; higher = enhanced NF-kB activity. A digest of the protocol: (§1)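 RAW-Dual murine macrophage reporter cells were seeded at 50 000 per well in 384-well plates and pre-incubated 1 hour at 37 °C with compound pin-transferred to 10 μM final. After 1 hour, a PRR agonist was added and cells incubated overnight. Supernatant NF-κB (SEAP, QUANTI-Blue, 620 nm absorbance) and IRF (Lucia luciferase, QUANTI-Luc, luminescence) signals were divided by the mean agonist-only control on the same plate to give fold change. Two replicate plates were averaged, with errors by propagation.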

For assay [2] the test system is unchanged. In words: IRF reporter (Lucia luciferase) activity fold change vs agonist alone; higher = enhanced IRF activity. A digest of the protocol: as §1
Assay [3] shares this test system. The experiment in a line: viability score (confluency relative to resting cells, overnight) (fraction); higher = more viable, active = viable (0.7 or more). A digest of the protocol:
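A compound met the cutoff when both of two confluency masks exceeded 70% of resting cells. Those masks were made with IncuCyte software from IncuCyte images of RAW-Dual macrophages treated overnight at 10 μM final. This is the basis of the viability score, which is confluency relative to resting cells.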

[4] abbreviates: agonist: CpG ODN 1826 0.5 ug/mL.

± gives the standard deviation.

In the case of `CC(C)(C)c1cc(C(=O)Oc2cccc3cccnc23)cc(C(C)(C)C)c1`, the results for the NF-kB reporter in assay [1] (setting [4]), in assay [1] (agonist: LPS 0.1 ug/mL) and in assay [1] (agonist: MPLA […]) were 0.895 ± 0.05, 0.976 ± 0.06 and 0.923 ± 0.064, respectively. Further, the figures for the IRF reporter in assay [2] (agonist: 3'3'-cGAMP 10 ug/mL), in assay [2] (agonist: LPS 0.1 ug/mL) and in assay [2] (agonist: MPLA […]) were 0.938 ± 0.034, 1.25 ± 0.097 and 1.23 ± 0.12, respectively. In addition, the viability score in assay [3] was 1 (active).

Regarding `CN(C)CCC(c1ccc(Br)cc1)c1ccccn1.O=C(O)/C=C\C(=O)O` (centres undefined), the NF-kB reporter is 1.07 ± 0.14 in assay [1] (setting [4]), 1.15 ± 0.27 in assay [1] (agonist: LPS 0.1 ug/mL) and 0.939 ± 0.052 in assay [1] (agonist: MPLA […]). The IRF reporter in assay [2] (agonist: 3'3'-cGAMP 10 ug/mL) was found to be 0.71 ± 0.024; in assay [2] (agonist: LPS 0.1 ug/mL), 1.17 ± 0.34; in assay [2] (agonist: MPLA […]), 0.918 ± 0.086. Also, the viability score in assay [3] is 1.01 (active).

Regarding `COc1cc(CNCc2ccc3ccccc3c2)cc(OC)c1`, the NF-kB reporter in assay [1] (setting [4]) came out at 1.26 ± 0.12; in assay [1] (agonist: LPS 0.1 ug/mL), 0.986 ± 0.1; in assay [1] (agonist: MPLA […]), 1.24 ± 0.1. In addition, the IRF reporter in assay [2] (agonist: 3'3'-cGAMP 10 ug/mL) worked out at 1.19 ± 0.35; in assay [2] (agonist: LPS 0.1 ug/mL) it was 0.906 ± 0.043; in assay [2] (agonist: MPLA […]) it was 2.05 ± 0.17. Also, in assay [3], the viability score was 0.589 (inactive).

With `NCC(=O)O`, the figures for the NF-kB reporter in assay [1] (setting [4]), in assay [1] (agonist: LPS 0.1 ug/mL) and in assay [1] (agonist: MPLA […]) were 0.965 ± 0.073, 0.999 ± 0.064 and 0.96 ± 0.021, respectively. For the same molecule, the IRF reporter in assay [2] (agonist: 3'3'-cGAMP 10 ug/mL) was 0.912 ± 0.068; in assay [2] (agonist: LPS 0.1 ug/mL) it was 1.02 ± 0.12; in assay [2] (agonist: MPLA […]), 1.23 ± 0.21. Also, the viability score in assay [3] was 1 (active).

In the case of `CN1CCN(CCCN2c3ccccc3Sc3ccc(S(=O)(=O)N(C)C)cc32)CC1` [Prestw-149], the NF-kB reporter in assay [1] (setting [4]) amounted to 0.413 ± 0.053; in assay [1] (agonist: LPS 0.1 ug/mL), 0.958 ± 0.052; in assay [1] (agonist: MPLA […]) it was 1.82 ± 0.044. Further, the IRF reporter in assay [2] (agonist: 3'3'-cGAMP 10 ug/mL) is 0.936 ± 0.051; in assay [2] (agonist: LPS 0.1 ug/mL), 0.851 ± 0.078; in assay [2] (agonist: MPLA […]) it was 1.55 ± 0.16. For the same molecule, in assay [3], the viability score is 0.149 (inactive).

Regarding `COc1ccccc1Cn1c(SC)nc2c(-c3ccccc3)c[nH]c2c1=O`, the NF-kB reporter turned out to be 1.51 ± 0.064 in assay [1] (setting [4]), 0.889 ± 0.11 in assay [1] (agonist: LPS 0.1 ug/mL) and 0.997 ± 0.053 in assay [1] (agonist: MPLA […]). Also, the IRF reporter in assay [2] (agonist: 3'3'-cGAMP 10 ug/mL) was determined as 0.114 ± 0.0059; in assay [2] (agonist: LPS 0.1 ug/mL) it was 1.05 ± 0.19; in assay [2] (agonist: MPLA […]), 1.41 ± 0.36. Also, the viability score in assay [3] was 0.948 (active).

On to `O=C1CCCN1c1ccc(Cn2cc(-c3nc(-c4ccc(F)cc4)no3)ccc2=O)cc1`, for which the values for the NF-kB reporter in assay [1] (setting [4]), in assay [1] (agonist: LPS 0.1 ug/mL) and in assay [1] (agonist: MPLA […]) were 0.981 ± 0.15, 1.06 ± 0.086 and 1.01 ± 0.086, respectively. Also, the results for the IRF reporter in assay [2] (agonist: 3'3'-cGAMP 10 ug/mL), in assay [2] (agonist: LPS 0.1 ug/mL) and in assay [2] (agonist: MPLA […]) were 1.02 ± 0.053, 1.04 ± 0.066 and 1.16 ± 0.15, respectively. In addition, the viability score in assay [3] is 1.01 (active).

Take `COC(=O)c1ccc(C=NN=C2C(=O)Nc3ccccc32)cc1`: the NF-kB reporter in assay [1] (setting [4]) came out at 0.968 ± 0.069; in assay [1] (agonist: LPS 0.1 ug/mL) it was 1.05 ± 0.09; in assay [1] (agonist: MPLA […]), 0.995 ± 0.028. The IRF reporter was found to be 0.527 ± 0.028 in assay [2] (agonist: 3'3'-cGAMP 10 ug/mL), 1.09 ± 0.053 in assay [2] (agonist: LPS 0.1 ug/mL) and 1.13 ± 0.11 in assay [2] (agonist: MPLA […]). Also, in assay [3], the viability score is 0.998 (active).

As for `Nc1ncn(C2OC(CO)C(O)C2O)c(=O)n1` (centres undefined), the NF-kB reporter in assay [1] (setting [4]) was 2.76 ± 0.66; in assay [1] (agonist: LPS 0.1 ug/mL), 1.35 ± 0.075; in assay [1] (agonist: MPLA […]), 4.3 ± 0.27. The values for the IRF reporter in assay [2] (agonist: 3'3'-cGAMP 10 ug/mL), in assay [2] (agonist: LPS 0.1 ug/mL) and in assay [2] (agonist: MPLA […]) were 0.541 ± 0.026, 0.728 ± 0.099 and 0.714 ± 0.085, respectively. Further, the viability score in assay [3] was 0.808 (active).

Consider `Cc1ccc(F)c(NC(=O)Nc2ccc(-c3cccc4[nH]nc(N)c34)cc2)c1`, for which the NF-kB reporter in assay [1] (setting [4]) amounted to 0.692 ± 0.1; in assay [1] (agonist: LPS 0.1 ug/mL), 0.758 ± 0.2; in assay [1] (agonist: MPLA […]), 1.59 ± 0.16. In addition, the figures for the IRF reporter in assay [2] (agonist: 3'3'-cGAMP 10 ug/mL), in assay [2] (agonist: LPS 0.1 ug/mL) and in assay [2] (agonist: MPLA […]) were 0.102 ± 0.0067, 1.04 ± 0.22 and 1.19 ± 0.38, respectively. In addition, the viability score in assay [3] is 0.829 (active).

Take `Cc1nnc(C)n1N=Cc1ccc(C(F)(F)F)cc1`: the figures for the NF-kB reporter in assay [1] (setting [4]), in assay [1] (agonist: LPS 0.1 ug/mL) and in assay [1] (agonist: MPLA […]) were 0.898 ± 0.058, 0.789 ± 0.061 and 0.962 ± 0.038, respectively. The values for the IRF reporter in assay [2] (agonist: 3'3'-cGAMP 10 ug/mL), in assay [2] (agonist: LPS 0.1 ug/mL) and in assay [2] (agonist: MPLA […]) were 0.957 ± 0.04, 0.909 ± 0.063 and 0.886 ± 0.093, respectively. Further, in assay [3], the viability score was 0.996 (active).

With `O=C(NN=Cc1c(O)ccc2ccccc12)c1ccccc1I`, the NF-kB reporter stood at 1.54 ± 0.47 in assay [1] (setting [4]), 1.11 ± 0.096 in assay [1] (agonist: LPS 0.1 ug/mL) and 1.02 ± 0.099 in assay [1] (agonist: MPLA […]). Moreover, the results for the IRF reporter in assay [2] (agonist: 3'3'-cGAMP 10 ug/mL), in assay [2] (agonist: LPS 0.1 ug/mL) and in assay [2] (agonist: MPLA […]) were 0.847 ± 0.043, 1.47 ± 0.15 and 1.55 ± 0.17, respectively. Also, the viability score in assay [3] was 1 (active).

Take `N#Cc1ccc(C(=O)Nc2nc(-c3cccs3)c(C(=O)C(F)(F)F)s2)cc1`: the NF-kB reporter in assay [1] (setting [4]) worked out at 0.789 ± 0.091; in assay [1] (agonist: LPS 0.1 ug/mL), 1.06 ± 0.13; in assay [1] (agonist: MPLA […]), 1.09 ± 0.17. Also, the figures for the IRF reporter in assay [2] (agonist: 3'3'-cGAMP 10 ug/mL), in assay [2] (agonist: LPS 0.1 ug/mL) and in assay [2] (agonist: MPLA […]) were 0.958 ± 0.03, 1.36 ± 0.21 and 1.54 ± 0.27, respectively. The viability score in assay [3] is 1.03 (active).

As for `COc1ccc2ncc(S(=O)(=O)c3ccccc3)c(N3CCN(c4ccccc4)CC3)c2c1`, the figures for the NF-kB reporter in assay [1] (setting [4]), in assay [1] (agonist: LPS 0.1 ug/mL) and in assay [1] (agonist: MPLA […]) were 0.611 ± 0.034, 0.924 ± 0.068 and 1.14 ± 0.13, respectively. Moreover, the figures for the IRF reporter in assay [2] (agonist: 3'3'-cGAMP 10 ug/mL), in assay [2] (agonist: LPS 0.1 ug/mL) and in assay [2] (agonist: MPLA […]) were 1.05 ± 0.036, 1.4 ± 0.16 and 1.13 ± 0.14, respectively. In addition, the viability score in assay [3] is 0.981 (active).

Regarding `CC(C)C1=NN2C(=N)C(=Cc3ccc(-c4ccccc4[N+](=O)[O-])o3)C(=O)N=C2S1`, the NF-kB reporter in assay [1] (setting [4]) worked out at 0.927 ± 0.078; in assay [1] (agonist: LPS 0.1 ug/mL) it was 0.953 ± 0.065; in assay [1] (agonist: MPLA […]) it was 0.944 ± 0.066. Moreover, the IRF reporter in assay [2] (agonist: 3'3'-cGAMP 10 ug/mL) stood at 0.89 ± 0.043; in assay [2] (agonist: LPS 0.1 ug/mL), 1.48 ± 0.22; in assay [2] (agonist: MPLA […]) it was 1.06 ± 0.22. For the same molecule, the viability score in assay [3] is 1.01 (active).

Take `COc1ccc(Cl)c(Nc2nc3ccccc3nc2NS(=O)(=O)c2cccc(NC(=O)C(C)(C)N)c2)c1`: the NF-kB reporter is 0.841 ± 0.23 in assay [1] (setting [4]), 1.05 ± 0.12 in assay [1] (agonist: LPS 0.1 ug/mL) and 1.11 ± 0.087 in assay [1] (agonist: MPLA […]). The IRF reporter in assay [2] (agonist: 3'3'-cGAMP 10 ug/mL) turned out to be 0.221 ± 0.013; in assay [2] (agonist: LPS 0.1 ug/mL) it was 1.21 ± 0.13; in assay [2] (agonist: MPLA […]), 1.32 ± 0.3. The viability score in assay [3] was 0.592 (inactive).

Take `CCCCN(Cc1ccccc1)C(=O)C1CCN(Cc2c(F)cccc2Cl)CC1`: the NF-kB reporter in assay [1] (setting [4]) was 0.378 ± 0.034; in assay [1] (agonist: LPS 0.1 ug/mL) it was 1.09 ± 0.09; in assay [1] (agonist: MPLA […]), 0.757 ± 0.056. For the same molecule, the IRF reporter in assay [2] (agonist: 3'3'-cGAMP 10 ug/mL) was 1.01 ± 0.029; in assay [2] (agonist: LPS 0.1 ug/mL), 1.69 ± 0.27; in assay [2] (agonist: MPLA […]) it was 1.36 ± 0.25. Also, in assay [3], the viability score is 0.617 (inactive).
